Sampled rows, rich in hits. Any-hit rate of the full collection: about 10%.
Six1-Eya2 blk = Six1/Eya2 interaction inhibition | Q15475+O00167 | AlphaScreen GST-Six1/His-Eya2 binding, biochemical; stronger effect = lower value | activity change, % (concentration not given with the values) | 360,000 tested, 0.56% active | AID 651725; in the data active = activity change below about -65%; inconclusive = mostly about -30% to -63%; also: % is scaled to controls: 0 for no effect and ±100 for the full control effect
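Homogeneous AlphaScreen proximity assay pairing GST-Six1 with His-tagged Eya2 (added as 5X mix: 250 nM and 500 nM) in 50 mM Tris pH 8.0, 300 mM NaCl, 1 mM TCEP. Glutathione donor and nickel acceptor beads; 1 h, 37 °C, dark.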
BAZ2B inh = inhibitors of human BAZ2B bromodomain; Q9UIF8; AlphaScreen BAZ2B-H3K14Ac peptide displacement; Potency, µM (series often up to 114 µM), without a hit: at the top dose activity change, negative = inhibition, most hits filed as inhibitors; 360,000 tested, 4.4% active; also: potency is read from the fitted curve at half-maximal effect; % is scaled to controls: 0 for no effect and ±100 for the full control effect; nearly all actives have a fitted effect of over 60% in size
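Protein-peptide AlphaScreen: BAZ2B 50 nM, b-H3K14Ac 50 nM, 1x PBS pH 7.4 + 0.01% Tween-20. Preincubation 30 min RT; cpd 30 min RT (top 110 uM); beads 20 min RT, light-protected.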
JMJD2A Tudor inh = blocks the human JMJD2A Tudor domain; O75164; Potency, µM (series often up to 114 µM), for inactives: at the highest dose activity change, negative = inhibition, hits mostly inhibitors; 390,000 tested, 4.4% active; AlphaScreen JMJD2A-Tudor / H3K4me3 peptide binding; also: potency is read from the fitted curve at half-maximal effect; % is scaled to controls: 0 for no effect and ±100 for the full control effect; nearly all actives have a fitted effect of over 50% in size
G9a inh = G9a (human) methyltransferase inhibition | Q96KQ7 | 350,000 tested, 8.8% active | G9a H3K9 monomethylation, AlphaScreen, 2 h | Potency, µM (highest dose often 102 µM), inactives show at the highest dose activity, negative = inhibition, most hits filed as inhibitors | AID 504332; also: potency is read from the fitted curve at half-maximal effect; % is scaled to controls: 0 for no effect and ±100 for the full control effect; nearly all actives have a fitted effect of over 75% in size
Target sequence (Q96KQ7 913-1193 limits assumed): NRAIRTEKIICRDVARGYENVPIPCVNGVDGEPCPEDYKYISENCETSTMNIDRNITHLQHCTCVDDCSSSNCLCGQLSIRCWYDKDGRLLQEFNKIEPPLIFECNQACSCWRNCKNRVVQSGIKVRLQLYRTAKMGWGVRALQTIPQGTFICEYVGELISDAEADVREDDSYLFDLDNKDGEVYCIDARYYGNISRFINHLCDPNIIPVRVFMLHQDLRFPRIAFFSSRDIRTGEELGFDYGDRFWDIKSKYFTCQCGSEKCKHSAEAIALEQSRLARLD
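Compounds were preincubated with 20 nM G9a for 15 min, after which biotinylated H3K9 peptide (500 nM) and SAM (20 uM) started a 2 h room-temperature reaction. Monomethylated product was quantified by antibody-based AlphaScreen chemiluminescence.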
CtBP-E1A blk = CtBP/E1A binding inhibition. AlphaScreen GST-E1A/His-CtBP binding, 1536-well; stronger effect = lower value. activity change, % (no concentration beside the values). 340,000 tested, 0.49% active; in the data active = activity change below about -65%; inconclusive = mostly about -30% to -63%; also: % is scaled to controls: 0 for no effect and ±100 for the full control effect
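Homogeneous bead-based format: GST-tagged E1A captured on glutathione donor beads, His-tagged CtBP on nickel acceptor beads; compounds precede bead addition by 2 h at 37 °C.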
HP1b chromo inh = blocks HP1-beta chromodomain binding to methylated histone tails | AlphaScreen HP1-beta / biotin-H3K9me3 peptide binding | AID 540317 | P83916 | 390,000 tested, 0.56% active | Potency, µM (top dose mostly 114 µM), without a hit: at the top dose activity change, negative = inhibition, actives largely listed as inhibitors; also: potency is read from the fitted curve at half-maximal effect; nearly all actives have a fitted effect of over 70% in size
Target sequence (P83916 whole entry, looked up): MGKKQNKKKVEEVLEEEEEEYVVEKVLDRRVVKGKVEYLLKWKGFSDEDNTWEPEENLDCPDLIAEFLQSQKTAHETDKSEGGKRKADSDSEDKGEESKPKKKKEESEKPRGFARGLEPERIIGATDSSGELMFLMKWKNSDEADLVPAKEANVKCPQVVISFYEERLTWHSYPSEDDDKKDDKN
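AlphaScreen: HP1-beta (50 nM) preformed 30 min with biotin-H3(1-18)K9me3 peptide (50 nM) in PBS pH 7.4, 0.01% Tween-20. Compound added for 30 min at RT, then streptavidin donor/nickel chelate acceptor beads (10 ug/mL) for 30 min.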
The depositor's hits bear a star; [ ] = another dose, or the depositor's remark. Unless noted, calls follow the shape of the dose curve; as a rule, active = well fitted inhibition curve with a large enough effect; inconclusive = small, poorly fitted or top-dose-only effect; inactive = no such curve, though single readings can be large or run the other way.

What do the screens show for `CC1=CC(=O)c2c(O)ccc(O)c2C1=O`?
BAZ2B inh: 3.5µM*; G9a inh: -189%[59 µM]

How did Cc1ccsc1/C=N/N1CCOCC1 do in these assays?
Six1-Eya2 blk: -1; BAZ2B inh: -18%; JMJD2A Tudor inh: -21%; G9a inh: -2%; CtBP-E1A blk: 0; HP1b chromo inh: 2%

How did Cc1cccc(C(=O)NCC(=O)NCC(c2cccs2)N2CCOCC2)c1 (stereo unspecified) do in these assays?
Six1-Eya2 blk: 12; BAZ2B inh: 8%; JMJD2A Tudor inh: -10%; G9a inh: -1%[0.501 µM]; CtBP-E1A blk: -2; HP1b chromo inh: 17%

Results for O=C(Cc1ccccc1)Nc1sc2c(c1C(=O)Nc1ccc(Cl)cc1)CCOC2 ?
JMJD2A Tudor inh: -24%

Results for Cc1ccc(C(=O)c2c3ccc(N)cc3nn2CCC(N)=O)cc1 ?
Six1-Eya2 blk: 1; BAZ2B inh: inconclusive; JMJD2A Tudor inh: inconclusive; G9a inh: 45µM*; CtBP-E1A blk: -7; HP1b chromo inh: 13%

What do the screens show for `CC(C)c1nnc(NC(=O)CN2C(=O)c3ccccc3C2=O)s1`?
Six1-Eya2 blk: 5; BAZ2B inh: -35%; JMJD2A Tudor inh: -25%; CtBP-E1A blk: 1; HP1b chromo inh: 42%

What do the screens show for `CCOC(=O)c1cccc(NC(=O)CCS(=O)(=O)c2ccc3c(c2)CC(=O)N3C)c1`?
BAZ2B inh: -2%; JMJD2A Tudor inh: -26%; G9a inh: -1%[59 µM]; HP1b chromo inh: 47%

Results for Nc1ccccc1-c1n[nH]c(=S)s1 ?
Six1-Eya2 blk: 3; BAZ2B inh: inconclusive; JMJD2A Tudor inh: 28µM*; G9a inh: 0.63µM*; CtBP-E1A blk: -1; HP1b chromo inh: inconclusive

How did C=CCc1ccc(OCCOCCOc2cccc3ccc(C)nc23)c(OC)c1 do in these assays?
Six1-Eya2 blk: -4; BAZ2B inh: 28µM*; JMJD2A Tudor inh: 1.1µM*; G9a inh: 3.5µM*; CtBP-E1A blk: -2; HP1b chromo inh: 16µM*

What do the screens show for `CC(=O)N1CCCC1c1nc2ccccc2n1Cc1cccc(C)c1` (stereo unspecified)?
BAZ2B inh: -2%; JMJD2A Tudor inh: -12%; G9a inh: inconclusive; HP1b chromo inh: 28%

Results for O=C(c1ccc(C(F)(F)F)cc1)N1CCC(=O)N(C(COCc2ccc(C(F)(F)F)cc2)Cc2ccccc2)CC1 (stereo unspecified) ?
Six1-Eya2 blk: -17; BAZ2B inh: inconclusive; JMJD2A Tudor inh: -5%; G9a inh: 45µM*; CtBP-E1A blk: -2; HP1b chromo inh: 44%

How did O=[N+]([O-])c1cccc(-c2n[nH]c(=S)n2-c2ccc(Br)cc2)c1 do in these assays?
Six1-Eya2 blk: 3; BAZ2B inh: -37%; JMJD2A Tudor inh: inconclusive; G9a inh: 6.3µM*; CtBP-E1A blk: -6; HP1b chromo inh: -1%

Results for O=C(NC(=O)N1CCCCCC1)c1ccc(Cl)cc1 ?
Six1-Eya2 blk: -1; BAZ2B inh: 1%; JMJD2A Tudor inh: -17%; G9a inh: 56%; CtBP-E1A blk: 7; HP1b chromo inh: 33%

How did N#CC1=C(N)SC(N)=C(C#N)C1Cc1ccccc1 do in these assays?
Six1-Eya2 blk: 2; BAZ2B inh: -5%; JMJD2A Tudor inh: inconclusive; G9a inh: inconclusive; CtBP-E1A blk: 0; HP1b chromo inh: 14%

Results for O=c1[nH]c2ccccc2c2oc(CCl)nc12 ?
Six1-Eya2 blk: 10; BAZ2B inh: -18%; JMJD2A Tudor inh: -15%; G9a inh: 35µM*; CtBP-E1A blk: -1; HP1b chromo inh: 13%
